Rows were chosen to be rich in hits. Some 6.5% of all compounds tested hit in one or more screens of this group.
HCMV inh: inhibitors of human cytomegalovirus; HFF cells, HCMV-luciferase reporter, 72 h; active compounds read low; activity change, negative = inhibition, % at 57.5 µM; actives 4.5% (n = 410,000); in the data active = activity change below about -60%; inconclusive = no clear call, values can overlap the other calls; inactive = above about -39%
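Inhibition of viral replication was scored as loss of reporter luminescence in HFFs infected with HCMV-luciferase (MOI 1 PFU/cell) for 72 h; compounds tested at 2 doses, normalized to buffer and Salinomycin controls.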
LASV entry inh: blocks Lassa virus binding to or entry into cells. Lassa virus pseudotype entry inhibition, cell reporter. actives 1.2% (n = 300,000). AID 540256. Potency, µM (highest dose often 37.9 µM), for inactives: at the highest dose activity change, negative = inhibition, hits mostly inhibitors; calls by dose curve; tested in HEK293 cells; note: potency is the fitted concentration of half-maximal effect; nearly all actives have a fitted effect of over 50% in size
FMDV inh: antivirals against foot and mouth disease virus; FMDV antiviral cell-based qHTS; Potency, µM (series often up to 57.9 µM), without a hit: at the highest dose activity change, negative = inhibition, usual class: inhibitors; actives 1.2% (n = 410,000); AID 1159524; calls by dose curve; tested in HEK293T cells; note: read-out not given here; potency is the fitted concentration of half-maximal effect; nearly all actives have a fitted effect of over 45% in size
VACV Venus inh: vaccinia inhibition (Venus reporter) | Vaccinia virus Venus reporter expression, fluorescence | Potency, µM (doses to about 36.5 µM), inactives show at the highest dose activity change, negative = inhibition, most hits filed as inhibitors | AID 720580 | actives 0.46% (n = 330,000); calls by dose curve; tested in A549 cells; note: potency is the fitted concentration of half-maximal effect; nearly all actives have a fitted effect of over 30% in size
VACV mCherry inh: inhibitors of vaccinia virus infection (mCherry reporter signal); Vaccinia virus mCherry reporter infection, fluorescence; Potency, µM (doses to about 36.5 µM), for the others: at the highest dose activity change, negative = inhibition, hits mostly inhibitors; actives 0.63% (n = 310,000); AID 720579; calls by dose curve; tested in A549 cells; note: potency is the fitted concentration of half-maximal effect; nearly all actives have a fitted effect of over 35% in size
Marburg entry inh: inhibitors of Marburg virus binding or cell entry. AID 540276. actives 1.8% (n = 300,000). Marburg virus pseudotyped entry inhibition, cell reporter. Potency, µM (top dose mostly 37.8 µM), without a hit: at the highest dose activity change, negative = inhibition, actives largely listed as inhibitors; calls by dose curve; tested in HEK293 cells; note: potency is the fitted concentration of half-maximal effect
Starred values were filed as active, the others as inactive; i = inactive; ? = inconclusive; . = no result shown; ! = not confirmed by another sample; [ ] = dose if it differs, or a comment. % is set by controls: 0 for no effect and ±100 for the full control effect.

SMILES	HCMV inh	LASV entry inh	FMDV inh	VACV Venus inh	VACV mCherry inh	Marburg entry inh
CN1C2CCC1CC(OC(=O)c1cc(Cl)cc(Cl)c1)C2 (configuration not stated)	17	?	?	-14%	.	7.1µM*
Cc1ccc(N(C(=O)c2snc(C(N)=O)c2N)C(C(=O)NCCC(C)C)c2ccco2)cc1 (configuration not stated)	-63*	.	-21%	.	.	.
COc1cccc(-c2nc(SCc3ccc(C)cc3)n3[nH]c(=O)cc3n2)c1	-4	?	-19%	-8%	-4%	.
C[C@@H]1CC[C@H]2C(=O)O[C@@H](COc3ccc(C(C)(C)C)cc3)CN2[C@@H]1c1ccc(Br)cc1	.	-5%[14.3 µM]	.	.	.	?
CCOC(=O)NN=C1C[C@@H](O)[C@@H](O)[C@@H]2[C@H]3C(=O)N(C[C@@H]4CCCO4)C(=O)[C@@H]3CC[C@H]12	.	.	.	.	.	6%[14.2 µM]
O=C(Nc1ccc(Cl)c(C(F)(F)F)c1)C1CCCN(S(=O)(=O)c2cccc3cccnc23)C1 (configuration not stated)	0	5.6µM*	?	?	-29%	.
CCOc1ccccc1N(CC(=O)N1CCC(C(N)=O)CC1)S(=O)(=O)c1ccc(SC)cc1	-70*	9%	28%	-14%	-19%	15%
COc1ccc(CN2CCC(C(=O)Nc3ccc(Oc4ccccc4)nc3)CC2)cc1F	-70*	?	?	-24%	-2%	?
CCn1ccc2cc(S(=O)(=O)N3CCCN(C(=O)Nc4ccccc4F)CC3)ccc21	6	-18%[46.1 µM]	-10%	4%	-3%	.
CC1=NN(c2ccccc2)C(=O)C1=Cc1ccccc1	-12	.	0%	-16%	-21%	.
COc1ccc(C)cc1N(C)C(=O)c1sc2nc3n(c(=O)c2c1C)CCCCC3	-2	4%[46.1 µM]	-8%	-12%	-14%	.
Cc1cc(=O)oc2cc(Oc3ccc([N+](=O)[O-])cc3[N+](=O)[O-])ccc12	3	-26%	35µM*	-8%	i	?
COc1ccccc1-c1cc(NC=O)c2ncc(-c3cccc(C(C)=O)c3)n2c1	59	.	-27%	?	7.9µM*	.
O=C(NC(=S)Nc1ccccc1C(=O)O)c1cncc(Br)c1	9	14%	-2%	-5%	-4%	6%
CCc1ccc(Nc2ccc3nonc3c2[N+](=O)[O-])cc1	6	-1%	-9%	-1%	-1%	-2%[46.1 µM]
CCCOc1cccc([C@H]2/C(=C(/O)c3ccc(F)cc3)C(=O)C(=O)N2CCN(C)C)c1	.	.	.	.	.	-1%[46.1 µM]
CC(=O)Nc1ccc(OCC(=O)Nc2ccc(Cl)c(S(=O)(=O)N3CCOCC3)c2)cc1	-71*	.	.	.	.	.
CSCCC(NS(=O)(=O)c1ccc(C)c(C(=O)O)c1)C(=O)O (configuration not stated)	-64*	-4%[46.1 µM]	0%	-8%	0%	0%[46.1 µM]
O=C(NCCSc1ccccc1)c1ccc(Br)cc1	5	13µM*	-11%	-14%	-13%	?
O=c1cc(CN2CCN(Cc3ccccc3)CC2)c2ccc(O)c(O)c2o1	9	-18%	-8%	-27%	-17%	?
Nc1ccc2ccc(NS(=O)(=O)N3CCCCC3)cc2c1	7	.	.	.	.	.
COc1ccc(Cl)cc1NC(=O)c1cc(C)nc2c1c(C)nn2-c1ccccc1	1	26%[46.1 µM]	-4%	-11%	-6%	.
Cc1ccc(CNC(=O)COC(=O)c2cc3c(s2)CCC(C)C3)cc1 (configuration not stated)	-21	7.9µM*	1%	-9%	-12%	?
COc1cccc(NS(=O)(=O)c2cc(-c3cnc(C4CC4)o3)ccc2C)c1	-89*	?	23%	?	?	.
Cn1c(O)c(N=NC(=S)Nc2ccccc2F)c2cc(S(=O)(=O)N3CCOCC3)ccc21	-63*	?	?	-2%	-9%	?
SMILES	HCMV inh	LASV entry inh	FMDV inh	VACV Venus inh	VACV mCherry inh	Marburg entry inh
Cc1ccc(-c2noc(CNC(=O)c3ccc(Br)o3)n2)cc1	7	-9%[46.1 µM]	-10%	-10%	i	3%[46.1 µM]
COc1ccc(-n2c(/C=C/c3ccccc3F)nc3cc(OC)c(OC)cc3c2=O)cc1Cl	15	20%[46.1 µM]	-12%	-23%	-25%	.
C[C@H]1CCC/C=C/C2C[C@H](O)CC2[C@H](O)/C=C/C(=O)O1 (some centres not stated)	.	1.2µM*	-24%	?	?	0.37µM*
OC(c1ccc(F)c(F)c1)c1nc(-c2ccc3ccccc3c2)cs1 (configuration not stated)	14	.	33%	-14%	-3%	.
Cc1cc(C)c2nc(NC(=O)c3ccc4c(=O)n5c(nc4c3)CCCCC5)sc2c1	-72*	.	-26%	-22%	i	.
O=C(Nc1ccc(C(=O)N2CCN(c3ccccc3F)CC2)cc1)C1=CSCCO1	-61*	.	24%	.	.	.
COc1ccc(NS(=O)(=O)c2ccc3ccccc3c2)c2ncccc12	-92*	?	27%	14%	?	?
CCn1c(=O)c(C(=O)CN2CCCc3ccccc32)c(N)n(Cc2ccccc2)c1=O	-88*	?	39%	.	.	?
CCOC(=O)c1ccc(OCC2c3cc(OC)c(OC)cc3CCN2C(=O)Cc2ccc(F)cc2)cc1 (configuration not stated)	-3	?	-25%	-7%	-2%	.
Cc1c(C(=O)N2CCC(C)CC2)oc2ccc3c(c12)C(O)CC1(CCCCC1)O3 (configuration not stated)	-70*	.	5%	-26%[7.34 µM]	-4%[7.34 µM]	.
O=C(c1ccco1)N1CCN(C(c2cccs2)c2nnnn2C2CCCC2)CC1 (configuration not stated)	-101*	11%	18%	-14%	-15%	?
Cn1c(COc2ccccc2Br)nc2ccccc21	67	.	54%	.	.	.
Cc1ccccc1NS(=O)(=O)c1ccc(S(=O)(=O)N2CCCC2)cc1	-13	.	?	-8%	-1%	.
CN1c2ccccc2C(C)(C)C12CC(c1cccc(S(=O)(=O)N3CCCC3)c1)=NO2 (configuration not stated)	-72*	0.52µM*	-24%	2%	i	0.46µM*
Cc1ccc(CSCC(=O)N/N=C/c2ccc(OCC(=O)Nc3ccc(C)cc3)cc2)cc1	1	?	?	-12%	-19%	-12%
CCOC(=O)C1(Cc2cccc(OC)c2)CCN(C/C=C/c2ccc(OC)cc2)CC1	?	?	14µM*	-13%	-21%	?
c1ccc2c(c1)ncn2-c1ncnc2sc3c(c12)CCCC3	-64*	4%	0%	.	.	3%
O=C(C=Cc1cccc([N+](=O)[O-])c1)c1ccccc1	.	?	.	.	.	-27%[14.2 µM]
CC(C)(O)C#Cc1ccc(CN2CCc3nnc(CCNC(=O)c4ccco4)n3CC2)cc1	.	.	10%	-1%	-10%	.

Screens as filed in PubChem BioAssay.
